{"source": "PubChem BioAssay (NCI)", "note": "Compounds without any hit were thinned out: in the full panel of roughly 83,000, 20% have a hit.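 48-hour exposure, single concentration, 96-well plates; percent growth endpoint where 0 means no net growth. Active: below 10.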 Unmarked numbers belong to inactive results. Active and inactive are the calls of the source."}
{"system": "SK-MEL-2 melanoma", "experiment": "NCI-60 one-dose screen, 48 h (100 = growth as untreated, 0 = no growth, -100 = all killed)", "conditions": "10 µM unless noted", "units": {"growth": "%"}}
{"smiles": "COc1cc(/C=N/NC(=S)NNC(=S)NC2CCCCC2)cc(OC)c1OC", "growth": 108}
{"smiles": "COc1ccc2[nH]c(-c3ccc(Cl)cc3)cc(=O)c2c1", "growth": 96.3}
{"smiles": "Cc1cc(N(CCCNc2ccnc3cc(Cl)ccc23)Cc2ccco2)nc(Cl)n1", "growth": 65.4}
{"system": "EKVX NSCLC", "experiment": "NCI-60 one-dose screen, 48 h (100 = growth as untreated, 0 = no growth, -100 = all killed)", "conditions": "10 µM unless noted"}
{"smiles": "COc1cc2c3c(c4c5ccccc5[nH]c4c2c(OC)c1OC)C(=O)N(O)C3=O", "growth": "97.1%"}
{"smiles": "Cc1cc2nc3c4cc(O)ccc4n(CCN(C)C)c3nc2cc1C", "growth": "2.33% (active)"}
{"smiles": "Cc1csc(Nc2nc(-c3ccc(Cl)cc3)nc(C(Cl)(Cl)Cl)n2)n1", "growth": "76.6%"}
{"smiles": "Cc1cc(C)nc(NC(N)=NCCc2ccccc2)n1", "growth": "59.7%"}
{"smiles": "COc1cc(-c2c(C#N)c(-c3cccs3)nc3c2c(-c2ccccc2)nn3-c2ccccc2)ccc1O", "growth": "79.9%"}
{"smiles": "CN1CCN(c2ccc3nc(-c4[nH]ncc4Nc4ncnc5c4OCCCN5)[nH]c3c2)CC1", "growth": "-59.6% (active)"}
{"smiles": "COC(=O)[C@]12CC[C@@H](C)[C@H](C)[C@@H]1C1=CC[C@@H]3[C@@]4(C)C[C@@H](O)[C@H](O)[C@@](C)(CO)C4=CC[C@@]3(C)[C@]1(C)CC2", "growth": "-71.8% (active)"}
{"smiles": "O=C(NO)c1ccc(Cn2c(=O)n(-c3ccccc3)c(=O)c3ccccc32)cc1", "growth": "21.6%"}
{"smiles": "COC(=O)[C@]12CC[C@@H](C)[C@H](C)[C@@H]1C1=CC(=O)[C@@H]3[C@@]4(C)C[C@@H](O)[C@H](O)[C@@]5(C)COC(=C45)C[C@@]3(C)[C@]1(C)CC2", "growth": "75.8%"}
{"smiles": "Cn1cc(-c2csc(-c3cn(CCN)c4ccc(F)cc34)n2)c2cccnc21", "growth": "55.9%"}
{"smiles": "CN(C)CCCCC(C(=O)CBr)(c1ccccc1)c1ccccc1", "growth": "48.8%"}
{"smiles": "CC/C=C\\C[C@H]1CC=C2C(=O)C=C[C@@H]2CC=CCCCC(=O)O[C@@H](CCCCC)CC=C2C(=O)C=C[C@@H]2CC=CCCCC(=O)O[C@@H](CCCCC)CC=C2C(=O)C=C[C@@H]2CC=CCCCC(=O)O[C@@H](CCCCC)CC=C2C(=O)C=C[C@@H]2CC=CCCCC(=O)O1", "growth": "63.7% [7.9 µM]"}
{"smiles": "Clc1ccc2c(NCCNc3nc(-c4ccccc4)cc(-c4ccccc4)n3)ccnc2c1", "growth": "18.6%"}
{"smiles": "Cc1ccc(N(CC(=O)Nc2ccc(S(=O)(=O)N3CCC(N4CCCC4)CC3)cc2)S(=O)(=O)c2ccc(Cl)cc2)cc1", "growth": "70.1%"}
{"smiles": "Oc1ccc(Nc2ccccc2)cc1", "growth": "81.6%"}
{"smiles": "CCCCCCCCNc1cccc2c1C(=O)c1ccccc1C2=O", "growth": "109%"}
{"smiles": "Cc1cc(N(CCCNc2ccnc3cc(Cl)ccc23)Cc2ccco2)nc(N2CCN(C)CC2)n1", "growth": "66.1%"}
{"smiles": "C=C1C(=O)O[C@H]2[C@H]1CC/C(Cn1cc(-c3ccc(OC)cc3)nn1)=C\\CC[C@@]1(C)O[C@@H]21", "growth": "85.4%"}
{"smiles": "O=c1[nH]c2c3ccncc3cc(-c3cccc(Cl)c3)c2c2cnccc12", "growth": "74.8%"}
{"smiles": "O=C1CNCCN1", "growth": "101%"}
{"smiles": "COc1ccc(/C=C/C(=O)NCC(C)O)cc1", "note": "(configuration not stated)", "growth": "99.4%"}
{"smiles": "O=C1Nc2ccccc2/C1=C/c1cn(CCCn2c3ccccc3c(=O)c3ccccc32)c2ccccc12", "growth": "60.3%"}
{"smiles": "Cn1cc(-c2csc(-c3c[nH]c4ccc(F)cc34)n2)c2cccnc21", "growth": "60.4%"}
{"smiles": "Cc1cc(Cl)nc(N(CCCNc2ccnc3cc(Cl)ccc23)Cc2ccco2)n1", "growth": "24.1%"}
{"smiles": "COc1cc(/C=C/c2cc(/C=C/c3ccc(O)c(OC)c3)n(-c3ccc(Cl)cc3)c(=O)n2)ccc1O", "growth": "78.1%"}
{"smiles": "CC1(c2ccccc2)OC1C(=O)O", "note": "(configuration not stated)", "growth": "107%"}
{"smiles": "COc1cc(/C=C2\\C(=O)N(CC(O)COc3cc(O)c4c(=O)cc(-c5ccccc5)oc4c3)c3ccccc32)cc(OC)c1O", "note": "(configuration not stated)", "growth": "78.8%"}
{"smiles": "Oc1cccc2oc(=S)[nH]c12", "growth": "111%"}
{"smiles": "COc1ccc2c(c1)c(-c1nc(-c3c[nH]c4ncccc34)cs1)cn2CCN", "growth": "50.1%"}
{"smiles": "C=C(C)[C@@H]1CC[C@]2(C(=O)N3CCCNCC3)CC[C@]3(C)[C@H](CC[C@@H]4[C@@]5(C)CCC(=O)C(C)(C)[C@@H]5CC[C@]43C)[C@@H]12", "growth": "98.3%"}
{"smiles": "Cc1ccc(NC2CC(=O)N(c3c(C)cc(C)cc3C)C2=O)c(C)c1", "note": "(configuration not stated)", "growth": "95.3%"}
{"smiles": "CC1c2ccccc2N(S(=O)(=O)c2ccccc2)C1C", "note": "(configuration not stated)", "growth": "92.5%"}
{"smiles": "Nc1ccc(Cl)cn1", "growth": "97.4%"}
{"smiles": "CCc1nnc(NC(=O)c2ccoc2COc2ccccc2)s1", "growth": "58.2%"}
{"smiles": "Nc1c2c(nc3ccc(Br)cc13)CC(c1ccccc1)CC2=O", "note": "(configuration not stated)", "growth": "27.2%"}
{"smiles": "CC(C)(C)n1cc(-c2ccnc(NCCCNS(=O)(=O)c3ccc(Cl)cc3)c2)c(-c2cccc(F)c2)n1", "growth": "56.2%"}
{"smiles": "COc1cc(/C=N/NC(=S)NNC(=S)NC2CCCCC2)cc(OC)c1OC", "growth": "84.1%"}
{"smiles": "COc1ccc2[nH]c(-c3ccc(Cl)cc3)cc(=O)c2c1", "growth": "95.2%"}
{"smiles": "Cc1cc(N(CCCNc2ccnc3cc(Cl)ccc23)Cc2ccco2)nc(Cl)n1", "growth": "43.5%"}
